Results taken from the supplement of paper PMC5641865, “A screen for kinase inhibitors identifies antimicrobial imidazopyridine aminofurazans as specific inhibitors of the Listeria monocytogenes PASTA kinase PrkA” (The Journal of Biological Chemistry, 2017).
Where a name gives a salt, the structure may show the parent alone. ± gives the standard deviation of the averaged measurements.

test system: Listeria monocytogenes 10403S; test: growth inhibition relative to ceftriaxone-alone control; higher = stronger potentiation of ceftriaxone growth inhibition; details: 10 µM; ceftriaxone 1 ug/ml; 12 h
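Further: End-point A600 read in BHI broth at 37 °C with 2% DMSO, inhibition computed as (1 − OD with compound plus ceftriaxone ÷ OD with ceftriaxone only) × 100.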

Structure (SMILES) | growth inhibition
c1cnn2ncc(-c3ccnc(NCCCN4CCOCC4)n3)c2c1 | -2.97 ± 0.54%
CCN(CC)CCNC(=O)c1c(C)[nH]c(/C=C2\C(=O)Nc3ccc(F)cc32)c1C [Sunitinib Malate (Sutent)] | 73.6 ± 12%
O=C(O[C@H]1CN[C@H](C#Cc2cc3ncnc(Nc4ccc5c(cnn5Cc5ccccc5)c4)c3s2)C1)N1CCOCC1 | -5.28 ± 15%
Nc1nccc(-c2c(-c3ccc(F)cc3)ncn2CCCN2CCOCC2)n1 | -1.02 ± 0.073%
Cc1[nH]c(/C=C2\C(=O)Nc3ccc(S(=O)(=O)N(C)c4cccc(Cl)c4)cc32)c(C)c1C(=O)N1CCN(C)CC1 | 51.3 ± 11%
CCc1cnn2c(NCc3ccc[n+]([O-])c3)cc(N3CCCC[C@H]3CCO)nc12 | -2.28 ± 10%
C=CC(=O)Nc1cc2c(Nc3ccc(F)c(Cl)c3)ncnc2cc1OCCCN1CCOCC1 [CI-1033 (Canertinib)] | 21.5 ± 6.1%
Cc1cc(Nc2cc(N3CCN(C)CC3)nc(Sc3ccc(NC(=O)C4CC4)cc3)n2)n[nH]1 [VX-680 (MK-0457, Tozasertib)] | 52.7 ± 17%
CN1CCN(c2ccc3nc(-c4c(N)c5c(F)cccc5[nH]c4=O)[nH]c3c2)CC1 [Dovitinib Dilactic Acid (TKI258 Dilactic Acid)] | 33.4 ± 20%
Oc1cccc(-c2nc(N3CCOCC3)c3oc4ncccc4c3n2)c1 | 22.4 ± 24%
Oc1cc(O)cc(/C=C/c2ccc(O)c(O)c2)c1 [Piceatannol] | 29.4 ± 16%
CN1CCC(C(=O)Nc2n[nH]c3nc(-c4ccc(O)cc4)c(Br)cc23)CC1 | -3.78 ± 12%
N#CC1(c2ccc(NC(=O)c3cccnc3NCc3ccncc3)cc2)CCCC1 [Apatinib (YN968D1)] | 12.7 ± 6.2%
C=CC(=O)Nc1cccc(Sc2nc(Nc3ccc(N4CCN(C)CC4)cc3)ncc2Cl)c1 | 94.1 ± 1.1%
C#Cc1cccc(Nc2ncnc3cc(OCCOC)c(OCCOC)cc23)c1 [Erlotinib HCl] | 18.6 ± 18%
N#Cc1c(O)c2c(-c3ccc(-c4ccccc4O)cc3)csc2[nH]c1=O | 40.8 ± 15%
N#CC(=C(/N)Sc1ccccc1N)/C(C#N)=C(\N)Sc1ccccc1N | 51.1 ± 42%
Fc1ccc(-c2cc(-c3c[nH]nc3-c3ccccn3)ccn2)cc1 | -6.8 ± 13%
CS(=O)(=O)CCNCc1ccc(-c2ccc3ncnc(Nc4ccc(OCc5ccccc5)c(Cl)c4)c3c2)o1 | -9.81 ± 12%

Structure (SMILES) | growth inhibition
Cc1ccc(C(=O)Nc2cccc(C(F)(F)F)c2)cc1Nc1nc(-c2cccnc2)nc2c1cnn2C | -1.9 ± 16%
CCn1nnc2c(N3CCOCC3)nc(-c3ccc(NC(=O)Nc4ccc(C(=O)N5CCN(C)CC5)cc4)cc3)nc21 | 20.2 ± 19%
CCN1CCN(Cc2ccc(-c3cc4c(N[C@H](C)c5ccccc5)ncnc4[nH]3)cc2)CC1 | 22.1 ± 4.2%
Fc1ccc(-c2ncn(C3CCNCC3)c2-c2ccnc(Oc3ccc(F)c(F)c3)n2)cc1 | 10.7 ± 16%
Cc1cccc(Nc2ncc(-c3ccccc3)o2)c1 | -0.369 ± 0.46%
O=C1NC(=O)C(c2ccccc2Cl)=C1Nc1cccc(O)c1 | -3.8 ± 3.6%
NS(=O)(=O)c1ccc(N/N=C2\C(=O)Nc3ccc(-c4cnco4)cc32)cc1 | 0.00978 ± 0.57%
Clc1ccc(Nc2nnc(Cc3ccncc3)c3ccccc23)cc1 [Vatalinib 2HCl (PTK787)] | 24.8 ± 20%
CCn1c(-c2nonc2N)nc2c(C#CC(C)(C)O)ncc(OC3CCNCC3)c21 | 77 ± 1.4%
Nc1nccc(-c2c(-c3ccc(F)cc3)ncn2C2CCNCC2)n1 | 2.49 ± 6.8%
COc1cc2/c(=N/c3ccc(Br)cc3F)nc[nH]c2cc1OCC1CCN(C)CC1 [Vandetanib (Zactima)] | 24.2 ± 29%
Cc1cc2c(F)c(Oc3ncnn4cc(OC[C@@H](C)OC(=O)[C@H](C)N)c(C)c34)ccc2[nH]1 | 100.2 ± 0.95%
CCn1c(-c2nonc2N)nc2c(N3CCCC3)nccc21 | 18.7 ± 38%
COc1cc2ncnc(Nc3ccc(F)c(Cl)c3)c2cc1NC(=O)/C=C/CN1CCCCC1 | 60 ± 55%
Cc1cnc(Nc2ccc(N3CCN(C)CC3)cc2)nc1Nc1cccc(S(=O)(=O)NC(C)(C)C)c1 | 42.3 ± 24%
COc1cc2c(Nc3ccc(NC(=O)c4ccccc4)cc3)ncnc2cc1OCCCN1CCOCC1 | 24.9 ± 20%
CS(=O)(=O)Nc1cccc(-c2ccc3c(NC(=O)C4CC4)n[nH]c3c2)c1 | -6.98 ± 15%
Cc1ccc2c(-c3ccnc(Nc4ccccc4)n3)c(-c3ccc(F)cc3)nn2n1 | -6.27 ± 1.4%
COc1ccc2c(Oc3ccc(NC(=O)c4c(C)n(CC(C)(C)O)n(-c5ccccc5)c4=O)nc3)ccnc2c1 | 28.9 ± 13%
